# Laboratory results taken from PubChem BioAssay AID1455 (National Center for Advancing Translational Sciences (NCATS), 2008).
# Records with an inconclusive call do not appear. The source made the active and inactive calls. Calls come from the whole dose curve; as a rule, active = well fitted inhibition curve with a large enough effect; inconclusive = small, poorly fitted or top-dose-only effect; inactive = no such curve, though single readings can be large or run the other way.
# Biological target: Ubiquitin carboxyl-terminal hydrolase 2 (Homo sapiens) (UniProt O75604)
# Sequence (O75604 whole entry, looked up): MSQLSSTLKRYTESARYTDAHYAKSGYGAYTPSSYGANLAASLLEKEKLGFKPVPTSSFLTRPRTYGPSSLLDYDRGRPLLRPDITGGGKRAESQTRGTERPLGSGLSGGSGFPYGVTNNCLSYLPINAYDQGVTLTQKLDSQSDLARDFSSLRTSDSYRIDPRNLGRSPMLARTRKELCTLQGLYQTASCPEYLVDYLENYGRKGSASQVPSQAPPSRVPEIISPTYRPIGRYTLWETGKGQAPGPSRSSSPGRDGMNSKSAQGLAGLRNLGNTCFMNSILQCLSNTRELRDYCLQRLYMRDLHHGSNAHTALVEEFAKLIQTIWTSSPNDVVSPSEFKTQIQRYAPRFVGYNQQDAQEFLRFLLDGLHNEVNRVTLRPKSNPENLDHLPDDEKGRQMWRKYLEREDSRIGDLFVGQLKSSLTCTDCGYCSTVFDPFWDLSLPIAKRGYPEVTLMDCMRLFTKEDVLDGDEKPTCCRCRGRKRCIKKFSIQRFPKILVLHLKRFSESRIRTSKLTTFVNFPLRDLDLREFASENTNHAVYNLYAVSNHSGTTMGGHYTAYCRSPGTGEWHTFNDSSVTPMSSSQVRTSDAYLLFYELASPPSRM
# Test: Confirmation Concentration-response Assay for Inhibitors of Ubiquitin-specific Protease USP2a
# Settings: USP2 core, Ub-PLA2 coupled fluorescence, NBD C6-HPC
# Text: NIH Molecular Libraries Screening Centers Network [MLSCN] NIH Chemical Genomics Center [NCGC] MLSCN Grant: XO1-MH079852-01 PI Name: Nicholson, Ben. Progenra Inc, Malvern, PA NCGC Assay Overview: Homeostasis of cellular proteins is maintained through a combination of synthesis and degradation. The pathway that accounts for the majority of protein degradation is the ubiquitin-proteasomal pathway. Ubiquitin (Ub) is highly conserved in all cells and the generation of a multi-Ub chain typically targets proteins for degradation by the proteasome. However, ubiquitination is highly reversible and dynamic. […] Thus, this coupled assay gives a fluorescent read-out, which is generated through the cleavage of the PLA2 reporter enzyme. […]
# NCGC Assay Protocol Summary: The assay buffer, prepared fresh at the day of the assay, contains 20mM Tris-HCl pH 8.0, 2mM CaCl2, 2mM beta-Mercaptoethanol, 0.1% DMSO. […] Plates were read immediately (0 Hour) on an Envision (Perkin Elmer) plate reader using the following wavelengths Ex 460nm /Em 535nm. Then, the assay plates were incubated for 2.5 hours and read again on the Envision using the same settings Data were normalized to the to AC100 inhibition (NEM). Concentration-response curves were fitted to the normalized data and the concentration-response curves were then classified based on curve quality (r2), response magnitude and degree of measured activity. […]
compound,measurement,value
Cc1ccc2scc(N3CCN(C)CC3)c(=O)c2c1,Potency,12.6 µM (active)
